Results as given in ChEMBL document CHEMBL4513216, “Probing the Open Global Health Chemical Diversity Library for Multistage-Active Starting Points for Next-Generation Antimalarials” (ACS Infect Dis, 2020).
The whole screen tested about 68,000 compounds, of which about 2,700 (4%) showed an effect of 50% or more. What follows is part of a selection rich in strong results, with near analogues and random picks from the rest.

System: Plasmodium berghei
Assay: Screen against P. berghei liver stage (PbLuc), transformed with Luciferase, at 2uM
Type: functional, HepG2
Conditions: tested at 2 uM

| SMILES | INHIBITION |
| --- | --- |
| CCc1ccc(C(=O)N2CCN(CC(O)CC)CC2)o1 (centres undefined) | 5.59% |
| O=C(O)[C@@H]1CN(Cc2c[nH]c(CC3CCCC3)n2)C[C@H]1c1ccccn1 | 50.86% |
| Cc1ccc2c(c1)SCC(=O)N2CC(=O)N1CCC[C@H]1c1nc(C)no1 | 22% |
| CSCC(=O)Nc1cccc(Oc2ccccn2)c1 | -7.6% |
| COc1ccc2c(c1)CCCC2CC(=O)O (centres undefined) | -36.72% |
| Cc1nccn1CC1CCCN1S(=O)(=O)Cc1ccccc1 (centres undefined) | 0.26% |
| CSc1ccccc1NC(=O)C1CSc2ncc(C)c(=O)n2C1 (centres undefined) | -35.92% |
| CCCc1nc(C(=O)NCCN2CCC(c3ccccc3C)C2)cs1 (centres undefined) | 6.88% |
| CC(NC(=O)N1CCSC(C)(C)C1)c1noc(-c2ccccc2)n1 (centres undefined) | 29.13% |
| O=C(c1ccccc1)C1CCN(C(=O)CC2COCCN2)CC1 (centres undefined) | -13.88% |
| CN(C)c1ccc(C(=O)Nc2ccn(Cc3ccccn3)n2)cn1 | -44.17% |
| COc1cc(C(=O)NS(=O)(=O)c2cccc(C#N)c2)cc(OC)c1C | -15.28% |
| CS(=O)(=O)c1ccc(C(=O)NCCNc2ncccn2)cc1 | 35.65% |
| Cc1cnn(CCNCc2ccc(OCc3ccncc3)cc2)c1 | 40.88% |
| CCc1ccc(CN2CCC3(CC2)C(=O)N(C)CCN3CC)cc1 | 47.42% |
| COCCN1CCN(c2nc(O)cc(Cc3ccccc3F)n2)CC1 | -35.66% |
| COCCNc1ncc(-c2cccc(OC)c2)c(-c2nccn2C)n1 | 54.87% |
| CCc1nc(CN2CCCN(C(=O)C3CCOC3)CC2)cs1 (centres undefined) | 56.03% |
| Cc1noc(C)c1CN1C(=O)[C@@H]2CC[C@H]1CN(C(=O)c1cscn1)C2 | -13.89% |
| COc1ccc(C(=O)N2CCC(Nc3cccnn3)CC2)c(F)c1 | -33.22% |
| Cc1cnc(CN(C)CC2CCCN2c2cccnn2)cn1 (centres undefined) | 47.72% |
| Cc1nc(C2CCCNC2)cc(N2CCc3nc(N)sc3C2)n1 (centres undefined) | 17.41% |
| O=C(c1cc(-c2ccco2)nc2c(Cl)cccc12)N1CC[C@H]2CNC[C@H]21 | 53.98% |
| Cc1nc(CN2CCC3(C2)CN(C(=O)c2conc2C)C3)cs1 | 3.95% |
| COCC1Cn2nnc(-c3cnn(C)c3)c2CN1Cc1ccsc1 (centres undefined) | 33.14% |
| Brc1ccc(NCCCOC2CCOCC2)nc1 | -11.28% |

| SMILES | INHIBITION |
| --- | --- |
| CN(Cc1cc(C2CC2)on1)C(=O)CN1C(=O)OC(C)(C)C1=O | 37.41% |
| Cc1ccn2ncc(C(=O)N3CCCC(c4cc(C)[nH]n4)C3)c2n1 (centres undefined) | 18.91% |
| CCN1CCC(Cn2ccc3ccc(C(=O)OC)cc3c2=O)C1 (centres undefined) | 39.26% |
| Cc1ccnc(NC(=O)c2c(C)oc(C)c2C)c1 | -18.78% |
| Cc1ccc(NCCCNc2nccc(-c3cn(C)nc3C)n2)nc1 | 37.5% |
| O=C(Nc1nc(-c2ccccc2)ns1)N1CCC(CO)CC1 | 7.72% |
| COc1cccc(-c2ccc3nc(C4CCN(C(C)=O)CC4)nn3c2)c1 | -3.4% |
| CCn1cc(CN2CCN(CC(O)c3ccc(C)cc3C)CC2)cn1 (centres undefined) | 35.73% |
| Cc1cc(CN2CCN(C(=O)CCc3ccco3)CC2)on1 | 19.91% |
| Cc1ccc(CNC2CCCN(Cc3noc(C4CC4)n3)C2)s1 (centres undefined) | 54.29% |
| CC(C)=CCN1CCN(CCCc2ccccc2)[C@H]2CS(=O)(=O)C[C@H]21 | 7.29% |
| Cc1ccc(C)c(CC(=O)NC2CCS(=O)(=O)CC2)c1 | 29.13% |
| Cc1ccc(CC(=O)N2CCCC(c3cc(C(N)=O)[nH]n3)C2)cn1 (centres undefined) | 14.53% |
| O=C(Nc1cccc(CNCc2ccsc2)c1)C1CC1 | 30.92% |
| Cc1cc(C)c(C(=O)N2CCCC(C(=O)CCc3ccccc3)C2)cn1 (centres undefined) | 0.73% |
| CCn1cc(S(=O)(=O)NC(CO)Cc2ccccc2)cn1 (centres undefined) | 29.19% |
| O=C(NCc1c(F)cccc1Cl)c1cc(CN2CCCC(O)C2)on1 (centres undefined) | 52.51% |
| Cc1nc(-c2cccnc2)ncc1C(=O)N1CCCCC(N)C1 (centres undefined) | 6.22% |
| CC(=O)N1CCOC(c2cncc(CCC(=O)N(C)C)n2)C1 (centres undefined) | -26.69% |
| Cc1nnc(CN(C)CCOc2cccc(Cl)c2)o1 | 70.83% |
| Cc1ccnn1CC(=O)N(C)Cc1cnn(-c2ccccc2)c1 | 60.67% |
| CCC(O)CN1CCN(C(=O)c2cccn2Cc2ccncc2)CC1 (centres undefined) | -21.72% |
| c1ccc(CO[C@@H]2CO[C@@]3(CCN(Cc4ccccn4)C3)C2)nc1 | 40.25% |
| Cc1cc(CNc2ccc3nc(C4CC4)sc3c2)no1 | 53.63% |
| O=C(N1CCc2ccccc2CC1)C1(O)Cc2ccccc2C1 | 32.93% |
| COc1ccc2c(c1)CCCC2CC(=O)NCC(C)(C)C(=O)O (centres undefined) | 53.98% |

| SMILES | INHIBITION |
| --- | --- |
| COc1ccc(OCc2noc(CN(C)C3CCS(=O)(=O)C3)n2)cc1 (centres undefined) | 57.91% |
| CCC(=O)NCCc1cc(N2CCN(C(C)=O)CC2)nc(C2CC2)n1 | -28.81% |
| Cc1cccc(CN2C[C@@H]3CN(C4CCOCC4)C[C@@H]3C2=O)c1 | 6.22% |
| CCn1nc(C)c2ncnc(N(C)Cc3ccco3)c21 | 46.92% |
| Cc1nn(C)c(C)c1NC(=O)Nc1cccnc1N1CCCC1 | 15.28% |
| CC(C)c1ccc(C(CN)N2CCc3sccc3C2)cc1 (centres undefined) | 11.74% |
| CC(=O)N[C@@H]1CN(C(=O)c2csc(C(C)C)n2)C[C@H]1C(C)C | 3.62% |
| COCC(=O)N1CC[C@H]2C[C@H](c3nc(C)no3)O[C@@H]2C1 | -1.81% |
| COCCN1CCc2ncnc(-c3ccccc3)c2CC1 | 39.44% |
| CC(=O)Nc1cc(C(=O)N2CCOCC2c2ccc(C)o2)ccc1F (centres undefined) | 44.99% |
| CS(=O)(=O)c1cccc(OCC(=O)N2CCCC2c2ccc[nH]2)c1 (centres undefined) | 9.27% |
| CCOCCn1c(=O)[nH]c2cc(C(=O)N(C)Cc3nc(C)c[nH]3)ccc21 | 11.64% |
| CCn1cnnc1CNC(=O)c1ccc(Cl)cc1F | 39.32% |
| Cc1ccc(Oc2ncccc2C(=O)N(C)CC2OCCO2)c(C)c1 | 23.53% |
| Cc1nnc(N2CC[C@H]3C[C@H](C(=O)N(C)C)O[C@@H]3C2)s1 | 4.42% |
| Cn1c2c(ccc1=O)CC(NC(=O)Cc1ccsc1)CC2 (centres undefined) | 76.24% |
| COc1ccc2c(C)c(C(=O)NCC3CN(S(C)(=O)=O)CCO3)oc2c1 (centres undefined) | 60.71% |
| c1ccc(Cc2noc(CCNC3CCOC4(CCOCC4)C3)n2)cc1 (centres undefined) | -7.16% |
| Clc1ccc(C2(CNC3=NCCN3)CC2)cc1 | 53.98% |
| Cc1cc(C(N)=O)nc(C2(C)CCCN2Cc2cnn(C)c2)n1 (centres undefined) | 74.08% |
| Cn1ncc2c1C(COCC1CC1)CN(Cc1nccs1)C2 (centres undefined) | -44.9% |
| O=C1CC(NS(=O)(=O)c2ccc(Br)cc2)CN1 (centres undefined) | 27.9% |
| CS(=O)(=O)c1ccc(OCCCN2CCc3cncnc3C2)cc1 | 20.53% |
| c1cnc(-c2nn3c(CN4CCCCC4)nnc3s2)cn1 | 7.91% |
| CSCCC(NC(N)=O)C(=O)Nc1ccc(-n2cccn2)nc1 (centres undefined) | -0.41% |
| COc1ccc(OCC2CCCN(Cc3ccncc3)C2)cc1 (centres undefined) | -1.29% |

| SMILES | INHIBITION |
| --- | --- |
| O=C(NCCO)Nc1ccc(Cl)cc1-n1cccc1 | -12.7% |
| Cn1ccnc(Sc2ccccc2)c1=O | 50.53% |
| CN(Cc1nnc(C2CC2)n1C)C1CCN(CCc2cnn(C)c2)C1 (centres undefined) | 81.1% |
| CN(Cc1ncnn1C)C(=O)CCn1ccc2ccccc21 | -2.19% |
| COCCn1ccnc1C1CCN(C(=O)c2cccc(COC)n2)CC1 | -2.69% |
| O=C(O)[C@]12CCCN(CC3CCOC3)C[C@H]1CN(c1ncccn1)C2 (some centres undefined) | 13.16% |
| Cc1ccsc1CN(C)C(=O)Cn1nc(-c2ccc(F)cc2)oc1=O | 51.99% |
| Cc1cccc(C)c1Oc1ncccc1CNC(=O)C1(C)CCCNC1 (centres undefined) | 50.32% |
| O=C(c1cnnn1-c1ccccc1)N1CCCC(c2ccn[nH]2)C1 (centres undefined) | -44.17% |
| CCN(CC1CCCO1)C(=O)Nc1cc(OC)c(OC)cc1C (centres undefined) | -19.76% |
| COc1ccccc1C(C)CC(=O)N1CCN(S(N)(=O)=O)CC1 (centres undefined) | 50.46% |
| C[S+]([O-])c1nncn1CC(=O)c1ccc(Cl)c(Cl)c1 (centres undefined) | 20.66% |
| CN(Cc1cccnc1)CC1CCCN1c1cccnn1 (centres undefined) | 33.31% |
| CS(=O)(=O)N[C@@H]1CCO[C@]2(CCN(C(=O)c3cnccn3)C2)C1 | 9.14% |
| COc1ccccc1CC(=O)NS(=O)(=O)c1ccc(C(N)=O)cc1 | 1.5% |
| CNc1ncc(CN2CCC(CCc3ccccc3)CC2)cn1 | 49.87% |
| CCn1c(C)nnc1SCCNC(=O)c1cnc(C(C)(C)C)nc1O | 3.86% |
| CCCc1nc(CNc2ccc(F)c(F)c2)no1 | -48.48% |
| COc1ccccc1C(=O)Nc1cc(CC(C)C)nn1C | 56.02% |
| CCc1nc(CC(=O)N2CCC(C(=O)N(CC)CC)CC2)cs1 | -6.37% |
| CN(C)CCOc1ccc(N(C)S(=O)(=O)c2cnn(C)c2)cc1 | 57.68% |
| CCn1cc(CNc2ccc(F)c(F)c2)cn1 | -11.55% |
| Cc1noc(C2CCCN(C(=O)CCNc3ncccn3)C2)n1 (centres undefined) | 31.78% |
| c1cc(CN2CCC3(CCOCC3COCC3CC3)CC2)ccn1 (centres undefined) | 50.17% |
| NC(=O)c1ccc(CN2CCCC(N3CCCCCC3)C2)cc1 (centres undefined) | 9.8% |
| Cc1ccc(C(CNCc2ccncc2)N2CCOCC2)s1 (centres undefined) | -27.89% |
